Potency and outcome data for 10 compounds are collected here from PubChem BioAssay (Tox21).

A short description of test [1]: qHTS assay to identify small molecule antagonists of the peroxisome proliferator-activated receptor delta (PPARd) signaling pathway - cell viability counter screen (AID 743213; active = well fitted curve in the direction sought with a large enough effect in the repeat runs; an effect the other way counts as inactive or inconclusive; also: nearly all actives have a fitted effect of over 50% in size; also: potency is read from the fitted curve at half-maximal effect). Summed up:
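Cytotoxicity counter screen: CellTiter-Glo luminescence read 30 min after addition, in the same wells as the reporter assay. There, PPARd UAS-bla HEK293H cells (3000/well) were treated 17 h at 37 C with compound and 300 nM L165041.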

For test [2], the target named is Bile acid receptor (Homo sapiens) (UniProt Q96RI1). Kind of test: qHTS assay to identify small molecule antagonists of the farnesoid-X-receptor (FXR) signaling pathway (AID 743217; active = well fitted inhibition curve with a large enough effect in the signal ratio in the repeat runs, not every such curve was filed as active; the % refers to the signal ratio). In short, it runs like this: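 Beta-lactamase reporter under UAS control in HEK 293T cells; compound exposure 16 h at 37 °C in the presence of chenodeoxycholic acid (50 uM final); signal from B/G FRET substrate after 2 h at room temperature.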

Test [3] shares this target. Kind of test: qHTS assay to identify small molecule agonists of the farnesoid-X-receptor (FXR) signaling pathway (AID 743220; active = well fitted activation curve with a large enough effect in the signal ratio in the repeat runs, not every such curve was filed as active; the % refers to the signal ratio). In short, it runs like this:
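Beta-lactamase reporter under UAS control in GeneBLAzer FXR HEK 293T cells (5000/well) measured with LiveBLAzer FRET substrate after 2 h at room temperature. Compound exposure lasted 16 h at 37C.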

A short description of test [4]: qHTS assay to identify small molecule antagonists of the farnesoid-X-receptor (FXR) signaling pathway - cell viability counter screen (AID 743221; active = well fitted cell-killing curve with a large enough effect in the repeat runs, not every such curve was filed as active; also: nearly all actives have a fitted effect of over 50% in size). Summed up:
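GeneBLAzer FXR-UAS-bla HEK 293T cells, compound plus chenodeoxycholic acid (50 uM final), 16 h at 37 C. CellTiter-Glo added to the same wells after the beta-lactamase read; luminescence read after 30 min at room temperature as viability.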

Test [5] addresses Vitamin D3 receptor (Homo sapiens) (UniProt P11473). The test is described as follows: qHTS assay to identify small molecule agonists of the vitamin D receptor (VDR) signaling pathway (AID 743222). In short, it runs like this: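 Agonist activity measured in VDR-bla reporter cells. Exposure 16 h, 37C, 5% CO2; detection by B/G FRET substrate, 2 h RT.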
Test [6] shares this target. Kind of test: qHTS assay to identify small molecule antagonists of the vitamin D receptor (VDR) signaling pathway (AID 743223; active = well fitted inhibition curve with a large enough effect in the signal ratio in the repeat runs, not every such curve was filed as active; the % refers to the signal ratio). In short, it runs like this:
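VDR-bla cells were treated with compound plus 3 nM final 1alpha,25-dihydroxyvitamin D3 for 16 h at 37C. Beta-lactamase reporter read by B/G FRET substrate fluorescence after 2 h at room temperature. qHTS format.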

The nature of test [7]: qHTS assay to identify small molecule antagonists of the vitamin D receptor (VDR) signaling pathway - cell viability counter screen (AID 743225; active = well fitted curve in the direction sought with a large enough effect in the repeat runs; an effect the other way counts as inactive or inconclusive; also: nearly all actives have a fitted effect of over 50% in size). In short, it runs like this:
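VDR-UAS-bla HEK 293T cells were plated and incubated 4 h at 37C, then dosed with compound plus 3 nM (final) 1-alpha,25-dihydroxyvitamin D3 for 16 h. After the 2 h beta-lactamase read, viability in the same wells was read as CellTiter-Glo luminescence after 30 min at room temperature.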

The nature of test [8]: qHTS assay to identify small molecule agonists of the NFkB signaling pathway - cell viability counter screen (AID 1159515). Also: nearly all actives have a fitted effect of over 55% in size. Also: potency is read from the fitted curve at half-maximal effect. Summed up: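 Viability in NFkB-bla ME-180 cells was measured by CellTiter-Glo luminescence, 30 min room temperature, in wells already treated 5 hr with compounds and read for reporter FRET.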
A short description of test [9]: qHTS assay to identify small molecule agonists of the endoplasmic reticulum stress response signaling pathway (AID 1159516; active = well fitted activation curve with a large enough effect in the signal ratio in the repeat runs, not every such curve was filed as active; the % refers to the signal ratio). Summed up: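 ER stress element reporter (bla) in HeLa. 1,500 cells/well, overnight attachment; 5 hr compound; 2 hr RT substrate; dual-emission fluorescence.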
Test [10] in a line: qHTS assay to identify small molecule agonists of the endoplasmic reticulum stress response signaling pathway - cell viability counter screen (AID 1159517). Also: nearly all actives have a fitted effect of over 50% in size. Also: potency is read from the fitted curve at half-maximal effect. Summed up: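 Cells, HeLa ESRE-bla; density, 1,500/well; dosing, 5 hr at 37 C, 5% CO2; readout, CellTiter-Glo luminescence after 30 min RT.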
Test [11] can be described thus: qHTS assay to identify small molecule antagonists of the retinoid-related orphan receptor gamma (ROR-gamma) signaling pathway - cell viability counter screen (AID 1159520; active = well fitted curve in the direction sought with a large enough effect in the repeat runs; an effect the other way counts as inactive or inconclusive; also: nearly all actives have a fitted effect of over 50% in size; also: potency is read from the fitted curve at half-maximal effect). Summed up: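 Cytotoxicity was read from cellular ATP (CellTiter-Glo luminescence) after 16 hr at 37 C with 1 uM doxycycline induction. The inducer was added 2 hr after compound transfer to Tet-on ROR gamma CHO cells.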

Test [12] concerns the target Nuclear receptor ROR-gamma (Homo sapiens) (UniProt P51449). Kind of test: qHTS assay to identify small molecule antagonists of the retinoid-related orphan receptor gamma (ROR-gamma) signaling pathway (AID 1159521; active = well fitted curve in the direction sought with a large enough effect in the repeat runs; an effect the other way counts as inactive or inconclusive). In short, it runs like this:
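Tet-on ROR-gamma CHO cells with ROR response element-luciferase reporter; compounds added 2 hr before 1 uM doxycycline induction, then 16 hr at 37 C. Antagonism scored as decreased ONE-Glo luminescence.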

A short description of test [13]: qHTS assay to identify small molecule agonists of the AP-1 signaling pathway - cell viability counter screen (AID 1159525). Also: nearly all actives have a fitted effect of over 55% in size. Also: potency is read from the fitted curve at half-maximal effect. Summed up:
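Luminescent ATP readout (Cell Titer Glo, 30 min RT), normalised to DMSO and tetra n-octyl ammonium bromide controls. Cells were ME-180 AP-1-bla in 0.5% dialyzed FBS Opti-MEM, with a 5 h, 37 °C compound exposure.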

Test [14] in a line: qHTS assay to identify small molecule agonists of the AP-1 signaling pathway (AID 1159526).
Test [15] in a line: qHTS assay to identify small molecule agonists of the peroxisome proliferator-activated receptor delta (PPARd) signaling pathway - cell viability counter screen (AID 743211; active = well fitted curve in the direction sought with a large enough effect in the repeat runs; an effect the other way counts as inactive or inconclusive; also: nearly all actives have a fitted effect of over 55% in size; also: potency is read from the fitted curve at half-maximal effect). Summed up: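 PPARd-bla HEK293H cells (3000/well) were pre-incubated 5 h at 37 C, then exposed to compound for 17 h at 37 C. After 2 h with LiveBLAzer substrate, CellTiter-Glo was added to the same wells; luminescence read after 30 min at room temperature.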

Test [16] is described as follows: qHTS assay to identify small molecule agonists of the vitamin D receptor (VDR) signaling pathway - cell viability counter screen (AID 743224; active = well fitted curve in the direction sought with a large enough effect in the repeat runs; an effect the other way counts as inactive or inconclusive). In short, it runs like this:
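VDR-bla cell line, quantitative HTS format; 16 h compound incubation (37C, 5% CO2); ATP-based CellTiter-Glo luminescence measured in the reporter assay wells.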

Test [17] has as its target Peroxisome proliferator-activated receptor delta (Homo sapiens) (UniProt Q03181). Kind of test: qHTS assay to identify small molecule agonists of the peroxisome proliferator-activated receptor delta (PPARd) signaling pathway (AID 743212). In short, it runs like this: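 HEK293H UAS-bla reporter cells, human PPARd system; compounds delivered in DMSO after 5 h plating, then at 37 C. Beta-lactamase FRET read, 2 h RT substrate step.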

Test [18] has the same target. The test is described as follows: qHTS assay to identify small molecule antagonists of the peroxisome proliferator-activated receptor delta (PPARd) signaling pathway (AID 743215; active = well fitted inhibition curve with a large enough effect in the signal ratio in the repeat runs, not every such curve was filed as active; the % refers to the signal ratio;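 also: cells stimulated with agonist L165041 at 300 nM final during compound exposure; series mostly up to about 62 µM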). Summed up: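 Antagonist-mode beta-lactamase reporter screen: HEK293H cells with UAS-bla under PPARd control, stimulated by 300 nM L165041 (final) alongside test compound for 17 h at 37 C, then FRET fluorescence after 2 h substrate incubation.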

Test [19] in a line: qHTS assay to identify small molecule agonists of the farnesoid-X-receptor (FXR) signaling pathway - cell viability counter screen (AID 743218; active = well fitted curve in the direction sought with a large enough effect in the repeat runs; an effect the other way counts as inactive or inconclusive; also: nearly all actives have a fitted effect of over 45% in size). In short, it runs like this: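 In GeneBLAzer FXR-UAS-bla HEK 293T cells, compounds act for 16 h at 37 C. Cell viability is then scored in the reporter wells by CellTiter-Glo, 30 min at RT, luminescence.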
Test [20] addresses Retinoic acid receptor RXR-alpha (Homo sapiens) (UniProt P19793). The test is described as follows: qHTS assay to identify small molecule agonists of the RXR signaling pathway (AID 1159527). Also: nearly all actives have a fitted effect of over 35% in size. In short, it runs like this: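 GeneBLAzer RXR-alpha-UAS-bla HEK 293T cells in 2% charcoal-stripped FBS medium were exposed to compounds for 16 hr at 37 C in agonist mode. Beta-lactamase reporter read as 460/530 nm FRET ratio after 2 hr substrate loading.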

Where “and” joins values, the source holds several entries; their conditions need not be identical. Equal entries are not always repeated. Records with an inconclusive call do not appear. More than one record can exist for a structure, and the calls need not agree. Calls of active or inactive are those of the source. Unless noted, calls follow the shape of the full dose curve.

Sequence of Retinoic acid receptor RXR-alpha (Homo sapiens) (P19793 whole entry, looked up): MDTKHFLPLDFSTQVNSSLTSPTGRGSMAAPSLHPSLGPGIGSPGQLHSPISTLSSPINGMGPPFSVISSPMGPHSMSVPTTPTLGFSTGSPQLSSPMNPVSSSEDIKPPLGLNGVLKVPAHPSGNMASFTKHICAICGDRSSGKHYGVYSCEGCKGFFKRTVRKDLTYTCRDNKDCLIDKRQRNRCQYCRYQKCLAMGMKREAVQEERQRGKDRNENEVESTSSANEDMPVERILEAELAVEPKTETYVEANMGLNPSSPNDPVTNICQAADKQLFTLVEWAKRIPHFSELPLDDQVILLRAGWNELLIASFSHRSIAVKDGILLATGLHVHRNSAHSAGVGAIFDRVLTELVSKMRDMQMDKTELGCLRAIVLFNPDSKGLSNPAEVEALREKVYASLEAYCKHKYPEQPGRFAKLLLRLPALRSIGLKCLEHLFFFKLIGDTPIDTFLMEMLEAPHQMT
Sequence of Peroxisome proliferator-activated receptor delta (Homo sapiens) (Q03181 whole entry, looked up): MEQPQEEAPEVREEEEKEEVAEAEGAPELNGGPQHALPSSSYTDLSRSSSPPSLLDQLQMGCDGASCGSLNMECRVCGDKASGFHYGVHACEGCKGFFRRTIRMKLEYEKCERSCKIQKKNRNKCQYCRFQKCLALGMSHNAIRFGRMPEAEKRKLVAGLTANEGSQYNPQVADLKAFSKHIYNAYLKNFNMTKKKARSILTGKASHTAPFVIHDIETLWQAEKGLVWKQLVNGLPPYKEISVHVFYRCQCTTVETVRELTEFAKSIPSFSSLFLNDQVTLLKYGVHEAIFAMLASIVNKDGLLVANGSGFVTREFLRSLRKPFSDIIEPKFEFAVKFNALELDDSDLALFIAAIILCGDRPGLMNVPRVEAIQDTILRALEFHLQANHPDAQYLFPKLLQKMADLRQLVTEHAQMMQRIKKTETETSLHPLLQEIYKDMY
Sequence of Vitamin D3 receptor (Homo sapiens) (P11473 whole entry, looked up): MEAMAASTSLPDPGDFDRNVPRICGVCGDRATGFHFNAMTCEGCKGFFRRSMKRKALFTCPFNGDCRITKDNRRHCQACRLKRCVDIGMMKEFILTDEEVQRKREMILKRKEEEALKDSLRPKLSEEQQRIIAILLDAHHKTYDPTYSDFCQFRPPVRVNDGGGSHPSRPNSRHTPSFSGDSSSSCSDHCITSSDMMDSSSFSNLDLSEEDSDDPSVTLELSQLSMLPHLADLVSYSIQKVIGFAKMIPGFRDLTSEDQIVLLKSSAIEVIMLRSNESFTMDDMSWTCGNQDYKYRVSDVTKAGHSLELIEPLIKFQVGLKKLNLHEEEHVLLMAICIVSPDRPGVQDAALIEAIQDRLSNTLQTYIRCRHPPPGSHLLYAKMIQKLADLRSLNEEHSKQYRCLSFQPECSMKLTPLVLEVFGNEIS
Sequence of Bile acid receptor (Homo sapiens) (Q96RI1 whole entry, looked up): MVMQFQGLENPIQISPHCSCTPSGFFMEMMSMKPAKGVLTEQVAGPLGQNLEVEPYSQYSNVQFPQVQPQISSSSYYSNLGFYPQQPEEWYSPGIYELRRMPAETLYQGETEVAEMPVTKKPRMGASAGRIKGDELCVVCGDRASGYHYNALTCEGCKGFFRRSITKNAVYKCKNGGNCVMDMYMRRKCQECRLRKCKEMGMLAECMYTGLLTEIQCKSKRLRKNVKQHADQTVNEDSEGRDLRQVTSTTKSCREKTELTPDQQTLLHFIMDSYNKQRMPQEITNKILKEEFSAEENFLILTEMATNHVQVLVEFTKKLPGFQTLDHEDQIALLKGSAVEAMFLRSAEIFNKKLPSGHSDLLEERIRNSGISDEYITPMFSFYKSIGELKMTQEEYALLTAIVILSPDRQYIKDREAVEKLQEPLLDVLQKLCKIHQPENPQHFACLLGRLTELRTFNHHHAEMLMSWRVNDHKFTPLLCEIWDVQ

`COc1ccc(CO)cc1`: the Potency entry in test [1], in [2], in test [3], in test [4], in test [6] and in [7] was “inactive” in each case. Also, the Potency result in [8], in [9], in test [10], in [11], in test [12] and in test [13] was “inactive” throughout. In addition, the call in test [5] and in [14] was inactive.
With `S=c1[nH]c2ccccc2[nH]1`, the Potency entry in test [15], in test [1], in [4], in test [16], in test [7] and in test [8] was “inactive” throughout. Also, the Potency result in test [9], in test [10], in test [11], in test [12] and in test [13] was “inactive” each time. Besides, the result in test [14] was inactive.
Take `COc1ccc(O)c(C(C)(C)C)c1`: the Potency result in test [15], in test [1], in test [2], in test [3], in test [4] and in test [16] was “inactive” throughout. The Potency result in [7], in [8], in test [9], in test [10], in test [11] and in [13] was “inactive” in each case. In addition, the call in test [5] and in test [14] was inactive.
In the case of `OCCOCCO`, the Potency entry in [15], in test [17], in [1], in [18], in test [2] and in [19] was “inactive” throughout. The Potency result in test [3], in test [4], in test [16], in test [7], in [8] and in [9] was “inactive” in each case. Besides, the Potency entry in test [11], in test [12] and in test [13] was “inactive” each time. Also, the compound was called inactive in test [5] and in [14].
For `CCCCOC(=O)COC(=O)c1ccccc1C(=O)OCCCC`, the Potency result in test [17], in test [1], in test [4], in test [7], in test [8] and in [9] was “inactive” in each case. The Potency result in test [10], in test [11], in test [12] and in test [13] was “inactive” in each case. In addition, the outcome in [14] was inactive.
On to `c1ccc2c(c1)Nc1ccccc1S2`, for which the Potency entry in test [17], in [1], in [19], in test [4], in [7] and in test [8] was “inactive” throughout. Also, the Potency entry in [9], in test [10], in test [11], in test [12], in test [13] and in [20] was “inactive” throughout.
As to `COP(=S)(OC)Oc1ccc(S(=O)(=O)N(C)C)cc1`, the Potency entry in test [15], in test [1], in test [19], in test [4], in test [16] and in test [7] was “inactive” each time. Also, the Potency result in test [8], in test [9], in test [11], in [12], in [13] and in [20] was “inactive” each time. In addition, the result in test [5] and in [14] was inactive.
On to `ClC(Cl)=C(Cl)C(Cl)=C(Cl)Cl`, for which the Potency result in test [17], in test [1], in [18], in test [19], in test [4] and in test [7] was “inactive” in each case. Also, the Potency entry in test [8], in test [9], in test [10], in [11], in test [12] and in test [13] was “inactive” throughout. In addition, the compound was classed as inactive in test [14].
Regarding `Oc1ccc(Cl)cc1Cc1ccccc1`, the Potency in test [15] is 54.9 µM (active); in [1], 44.2 µM (active) and inactive; in [8] it was 54.9 µM (active) and 49.6 µM (active); in test [10] it was 49 µM (active) and inactive; in test [11], 61.1 µM (active) and inactive; in [13], 54.9 µM (active) and 44.2 µM (active). Further, the Potency entry in test [17], in test [4], in test [16] and in test [9] was “inactive” in each case.
On to `Cn1c(-c2ccccc2)cc(-c2ccccc2)[n+]1C`, for which the Potency entry in test [15], in test [17], in test [1], in [4], in [16] and in test [7] was “inactive” throughout. In addition, the Potency entry in test [8], in [9], in test [10], in [11], in [12] and in test [13] was “inactive” throughout. In addition, the compound was classed as inactive in test [5] and in test [14].
